Screening data (PubChem)
CHO-K1 Ca antag = nonselective inhibitor or artifact in parental CHO-K1 cells. ATP-induced calcium, Fluo-8 fluorescence. inhibition, % at 3 µM. 0.6% of 360,000 active;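 active means inhibition above a per-plate cutoff, the plate's mean sample inhibition plus 3 SD, cut at about 24% in these data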
CHRM1 antagonist = blocks human M1 muscarinic receptor. P11229. CHO-K1 hM1, Fluo-8 calcium fluorescence, ACh EC80 antagonist. inhibition, % at 3 µM. 1.3% of 360,000 active. AID 588852;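 active means percent inhibition above its own plate's cutoff, namely the mean of that plate's compound wells plus 3 SD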;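 further: peak over basal fluorescence ratio during 140 s after agonist addition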
Target sequence (P11229 whole entry, looked up): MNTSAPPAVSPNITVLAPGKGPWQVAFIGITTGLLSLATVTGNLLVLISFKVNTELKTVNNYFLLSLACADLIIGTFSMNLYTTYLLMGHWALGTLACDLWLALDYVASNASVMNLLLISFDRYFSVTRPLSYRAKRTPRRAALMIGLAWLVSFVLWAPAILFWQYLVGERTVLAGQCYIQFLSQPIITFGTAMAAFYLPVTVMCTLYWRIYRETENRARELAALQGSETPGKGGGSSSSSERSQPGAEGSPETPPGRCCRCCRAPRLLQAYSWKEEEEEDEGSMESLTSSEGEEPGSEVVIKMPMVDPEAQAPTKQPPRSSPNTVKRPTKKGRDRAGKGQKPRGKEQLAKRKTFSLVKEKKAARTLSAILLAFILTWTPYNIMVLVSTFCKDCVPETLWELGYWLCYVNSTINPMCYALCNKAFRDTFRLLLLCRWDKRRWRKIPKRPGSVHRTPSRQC
CHRM1 PAM = human CHRM1 positive allosteric modulation; AID 588819; 0.088% of 360,000 active; activation, % at 3 µM; P11229; CHO-K1 hM1, Fluo-8 calcium fluorescence, ACh EC20; 0% = ACh EC20, 100% = maximal ACh; in the data active means activation above about 19%, passing the limit was not always enough
M1 ag = agonists of human M1 muscarinic receptor. P11229. activation, % at 3 µM. CHO-K1 hM1, Fluo-8 calcium fluorescence, agonist mode; 0% DMSO, 100% acetylcholine EC100. 0.33% of 360,000 active. AID 588814;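 active means activation above the run's mean compound activation plus 3 SD, cut at about 16% in these data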;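 further: peak over basal fluorescence ratio within a 140 s kinetic read after compound addition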
M1 ag parental = counter-screen for M1 agonists: effect in parental CHO-K1 cells. Fluo-8 calcium fluorescence; scaled to maximal ATP response, vehicle zero. activation, % at 3 µM. 0.48% of 360,000 active. AID 602248; in the data active means activation above about 15%;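 further: untransfected CHO-K1 host cells lacking M1 receptor as counterscreen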
M1 PAM parental = counter-screen for M1 PAMs: effect in parental CHO-K1 cells. 0.02% of 360,000 active. ATP EC20, Fluo-8 calcium fluorescence; 0% at ATP EC20, 100% at ATP max. activation, % at 3 µM;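 active means activation above the run cutoff, the mean activation of all test compounds plus 3 SD, cut at about 40% in these data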;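 further: peak over basal fluorescence ratio in a 140 s read after ATP addition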
Each line names hits and unclear results; the compound was inactive in the other large screens. This is a sample that favours compounds with a hit; in the whole collection about 2.3% have one here.

CCOc1cc(N2CCOCC2)c(OCC)cc1NC(=O)COC(=O)c1cc(C)oc1C	CHO-K1 Ca antag 25
CC(C)CCNC(=S)Nc1ccc(Br)cc1	none
CC(OC(=O)Cc1coc2ccc3ccccc3c12)C(=O)NC(N)=O (stereo not given)	none
CC1(C)C(=O)C=C(N2CCCCC2)c2ccccc21	none
CCOC(=O)N1CCC(N2CCN(C3CCCC3)C(CCO)C2)CC1 (stereo not given)	CHRM1 antagonist 47
COc1ccc(OCC(O)CN(C2CCCCC2)C2CCCCC2)cc1 (stereo not given)	CHO-K1 Ca antag 26
CC1CCCN(CCCNC(=O)C2CCCN(c3ncnc4c3nc3n4CCCCC3)C2)C1 (stereo not given)	none
O=C(CN1CCN(CC(=O)c2ccc(Cl)cc2)CC1)c1ccc(Cl)cc1	none
Cc1cc(OCC(O)CNC(C)c2ccccc2)ccc1C(C)C (stereo not given)	none
COCCCNC(=S)Nc1cc(C)c(C)cc1C	CHRM1 antagonist 62
O=C(Nc1cccc(Cl)c1)Nc1cccc(Cl)c1	none
O=C1CSC(c2ccc([N+](=O)[O-])cc2)N1CCN1CCCCC1 (stereo not given)	M1 ag 19
COc1ccc(CN2CCN(S(=O)(=O)c3ccc(NC(C)=O)cc3)CC2)cc1OC	none
O=[N+]([O-])/C(C(=C(Cl)Cl)N1CCN(Cc2ccccc2)CC1)=C1\NCCN1Cc1ccc(Cl)nc1	CHRM1 antagonist 43
Cc1c(C(=O)N2CCN(c3ccccn3)CC2)oc2c1C(=O)CC(C)(C)C2	none
Cc1ccc(S(=O)(=O)N2CCc3ccccc3CC2)cc1	none
COC(=O)c1cc2sccc2n1Cc1nc(-c2ccc(OC)cc2)oc1C	none
Nc1c(Cl)ncnc1N/N=C/c1ccncc1	CHO-K1 Ca antag 26
COc1ccc(CN2CCN(Cc3cccc(Oc4ccccc4)c3)CC2)c(OC)c1OC	CHRM1 antagonist 44
COc1ccc(CNc2ncnc3sccc23)cc1OC	M1 ag parental 16
COc1cc(OC)c(-c2c3cc(O)c(=O)cc-3oc3cc(O)c(O)cc23)cc1OC	CHO-K1 Ca antag 68, CHRM1 antagonist 74, M1 ag 385, M1 ag parental 258
Cc1ccc(CN2CC(C(=O)NCCC3=CCCCC3)CC2=O)cc1 (stereo not given)	none
Cc1cc(CNC(=O)COC(=O)Cn2[nH]c(=O)c3ccccc3c2=O)cc(C)c1O	none
OC[C@H]1O[C@@H](c2nc3ccc(-c4nc(-c5ccc(Br)cc5)no4)cc3[nH]2)C[C@@H]1O	M1 ag 16
CCCNC(=O)NNC(=O)c1ccc(F)cc1	none
CCOC(=O)c1ccccc1NC(=O)CSc1nc2[nH]ncc2c(=O)[nH]1	CHRM1 antagonist 35
CCc1cccc(NS(=O)(=O)c2csc(C(N)=O)c2)c1	M1 ag parental 16
COc1cccc(CCNC(=O)C2CCCN(c3ncnc4c3nc3n4CCCCC3)C2)c1OC (stereo not given)	none
Cc1ccc(NC(=O)C2CCN(S(=O)(=O)c3cc([N+](=O)[O-])ccc3Cl)CC2)nc1	CHRM1 antagonist 42
COc1ccc(NS(=O)(=O)c2c(C)cc(C)cc2C)cn1	none
CCOc1ccccc1N1CC(C(=O)Nc2c(C)n(C)n(-c3ccccc3)c2=O)CC1=O (stereo not given)	none
CCNC(=S)NC1CC2CCCC(C1)N2CCc1ccccc1 (stereo not given)	CHRM1 antagonist 72
C=C1[C@H]2O[C@H]2[C@@H](OC(C)=O)[C@@]2(C)[C@@H](OC(C)=O)C[C@@H](OC(C)=O)[C@@](C)(O)[C@@H]2[C@@H](OC(C)=O)[C@@]2(O)[C@@H](C)C(=O)O[C@H]2[C@H]1Cl	none
Cc1nc2c(nnn2Cc2ccccc2)c(=O)[nH]1	CHO-K1 Ca antag 25
FC(F)(F)c1cnc(COc2ccc(Cl)cc2Cl)c(Cl)c1	none
Cc1ccccc1C(=O)N1CC(=O)Nc2ccc(F)cc2C1c1ccccc1 (stereo not given)	M1 ag parental 23
O=C(Nc1nnc(C(F)(F)F)s1)c1ccc(Br)s1	CHRM1 antagonist 28
CN(C)CCOCCOc1ccccc1-c1ccccc1	none
Cc1ccc2oc(C(=O)N(C)CCC(O)c3ccccc3)c(C)c2c1 (stereo not given)	none
CC(=O)Nc1ccc(NC(=O)C(C)Oc2ccccc2F)cc1 (stereo not given)	CHO-K1 Ca antag 24
O=C(c1ccc(OC2CCN(CCc3ccccc3)CC2)cc1)N1CCCC1	none
O=C(NCCCN1CCC(Cc2ccccc2)CC1)C1CCC(=O)N1C1CCCC1 (stereo not given)	none
COCCN1C(=O)CCC1(C)C(=O)Nc1c(C)cccc1C (stereo not given)	CHO-K1 Ca antag 26
CCCN1C2CCCC1CC(NC(=O)c1ccccc1F)C2 (stereo not given)	none
Cc1ccc(Cl)cc1N1CCN(C(=O)C2CCN(S(=O)(=O)c3cccnc3)CC2)CC1	none
O=C(CNC(=S)N(Cc1ccccc1)Cc1cccnc1)NC1CCCC1	none
O=C(O)c1cccc(Nc2nc(-c3ccc([N+](=O)[O-])cc3)nc3ccccc23)c1	none
CC[C@@H](C)[C@@H]1CN([C@@H](C)CN2CCC[C@H]2CN2C(N)=NC[C@@H]2Cc2ccccc2)C(=N)N1CCc1ccc(Cl)c(Cl)c1	CHRM1 antagonist 49
O=C(c1ccc(OC2CCN(C/C=C/c3ccc(F)cc3)CC2)cc1)N1CCCC1	CHRM1 antagonist 55
O=C(c1cc(N2C(=O)C3C4CCC(C4)C3C2=O)ccc1Cl)N1CCN(c2ccccc2F)CC1 (stereo not given)	none
CCOc1cc(S(=O)(=O)NCc2cccs2)ccc1Cl	none
O=C(COC(=O)c1ccc(O)cc1O)NC(=O)Cc1ccccc1	M1 ag 33, M1 ag parental 18
COc1ccc(CCNC(=O)c2ccc(S(=O)(=O)N3CCCCC3)cc2)cc1	none
Cc1ccc2sc(N3CCN(CCNC(=O)c4ccco4)CC3)nc2c1C	M1 ag parental 20
CN(CCO)CCC(=O)NC1(C)CS(=O)(=O)CC1S(=O)(=O)O (stereo not given)	none
CCc1ccc([C@@H]2CC(=O)[C@@H]3CN(S(=O)(=O)c4ccccc4C)[C@H](c4ccc(Cl)cc4)C[C@@H]3N2S(=O)(=O)c2ccc(C)cc2)cc1	none
CN(C(=O)Nc1ccccc1)C1CCCc2ccccc21 (stereo not given)	M1 ag parental 16
OC(COCC1CC=CCC1)Cn1cnc2ccccc21 (stereo not given)	CHRM1 PAM 24
CC(C)Oc1ccc(CC2CCC(=O)N(C)C2=O)cc1 (stereo not given)	none
COc1cc(/C=N\NC(=O)C2COc3ccccc3O2)cc(OC)c1O (stereo not given)	M1 ag parental 21
CCN(CC)CCOC(=O)C12CC3CC(CC(C3)C1)C2	CHRM1 antagonist 41
N#CC1(NC(=O)COC(=O)C2=COCCO2)CCCCC1	M1 ag 24, M1 ag parental 19
COc1ccc(C(C)=O)cc1CSc1ccc(S(=O)(=O)N2CCOCC2)cn1	none
